D2 ag-1 = activates the human D2 dopamine receptor | P14416 | DiscoveRx PathHunter D2 beta-arrestin, luminescence, 90 min; 100% = 57 uM dopamine signal | activation, % (test concentration not listed) | 360,000 compounds, 0.084% hits | AID 624465; in the data active means activation above about 40%; inconclusive means between about 15% and that limit
Target sequence (P14416 whole entry, looked up): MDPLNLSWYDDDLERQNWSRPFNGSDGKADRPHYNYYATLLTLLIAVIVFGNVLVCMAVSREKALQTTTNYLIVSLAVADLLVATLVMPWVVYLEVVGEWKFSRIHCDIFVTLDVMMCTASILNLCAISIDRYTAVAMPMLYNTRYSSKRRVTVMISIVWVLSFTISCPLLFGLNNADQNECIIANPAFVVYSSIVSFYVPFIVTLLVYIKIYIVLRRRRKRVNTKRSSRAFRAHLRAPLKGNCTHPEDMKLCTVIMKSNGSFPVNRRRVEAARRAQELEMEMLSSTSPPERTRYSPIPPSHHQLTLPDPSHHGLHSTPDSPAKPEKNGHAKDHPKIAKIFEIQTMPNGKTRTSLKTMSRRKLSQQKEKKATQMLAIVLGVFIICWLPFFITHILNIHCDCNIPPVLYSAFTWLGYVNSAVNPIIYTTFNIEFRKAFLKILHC
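Agonist mode: compounds alone added to overnight-plated D2 PathHunter cells for 90 min at 37 C, with 57 uM final dopamine (EC100) defining full response. Beta-arrestin recruitment detected by chemiluminescent reagent, read after 1 h at ambient temperature.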
D2 ag-2 = agonists of human D2 dopamine receptor. 340,000 compounds, 0.53% hits. P14416. AID 485358. HEK293 T-REx D2 cells, calcium flux agonist mode. activation, % at 2 µM;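 active means activation over 3 SD above normal in the single-dose calcium agonist read, cut at about 30% in these data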; further: 0% is about no effect
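Agonism is scored from calcium flux in a force-coupled, inducible HEK293 cell line expressing D2, read kinetically for 180 s after compound addition against dopamine controls.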
D2 antagonist = D2 dopamine receptor (human) antagonism. P14416. HEK293 TREx D2 cells, calcium flux, dopamine EC80. inhibition, % at 10 µM. 340,000 compounds, 2% hits. AID 485344; in the data active means inhibition above about 30%; inactive means below that, where a call was filed; further: 0% is about no effect
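Tetracycline-induced HEK293 TREx cells expressing D2 receptor forced-coupled to calcium signalling, loaded with no-wash calcium dye. Compounds added and calcium flux read 180 s, then dopamine added at EC80 and read a further 180 s.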
D2 PAM-1 = potentiates the human D2 dopamine receptor allosterically; P14416; DiscoveRx D2 beta-arrestin cells, luminescence, 90 min; 100% = 57 uM dopamine signal; AID 624464; 360,000 compounds, 0.23% hits; potentiation, % (no concentration beside the values); in the data active means potentiation above about 50%; inconclusive means mostly about 30% to 49%
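PathHunter beta-arrestin assay in DiscoveRx D2 cells. Compounds were added with an EC20 of dopamine (50 nM final) for 90 min at 37 deg C. Luminescence was read 1 h after detection reagent, with 57 uM dopamine as the EC100 control.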
D2 PAM-2 = D2 dopamine receptor (human) potentiation | HEK293 T-REx D2, calcium flux, EC20 dopamine potentiation | 340,000 compounds, 0.34% hits | potentiation, % at 10 µM | AID 485347;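 active means potentiation over 3 SD above the plate norm, cut at about 30% in these data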; further: 0% is about no effect
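Potentiation of an EC20 dopamine calcium response measured kinetically over 180 s, after a preceding 180 s compound-only read flagging agonists. Cells: inducible Hek293 Trex D2 line, 4000/well, cultured overnight at 30 C before dye loading.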
Starred values were filed as active, the others as inactive; ? = inconclusive; . = no result shown; ! = a repeat was not active. In the library only some 2.4% were active in any assay of this set; here they are far more common.

SMILES	D2 ag-1	D2 ag-2	D2 antagonist	D2 PAM-1	D2 PAM-2
CCOC(=O)c1c(NC(=O)CSc2cn(CCNC(=O)c3c(F)cccc3F)c3ccccc23)sc2c1CCCC2	.	.	.	.	8
COc1ccc(CN2CCN(Cc3ccc(C)cc3)C(CCO)C2)cc1OC (configuration not stated)	-1	0	14	-22	12
COc1cccc(C(=O)N2c3nc(-c4ccco4)nn3C3(CCCCC3)[C@@H]3CCCC[C@@H]32)c1	.	-2	.	.	9
CCN(CC)S(=O)(=O)c1ccc(Cl)c(C(=O)Nc2ccc(Cl)cc2[N+](=O)[O-])c1	12	-1	-9	63*	3
CC(=O)c1ccc2c(c1)N(CCCN1CCC(CCO)CC1)c1ccccc1S2	-9	-1	74*	-39	-15
Cc1sc2ncnc(NC3CCN(Cc4ccccc4)CC3)c2c1C	1	1	68*	-17	-20
COc1ccccc1C(=O)NCCC(=O)NCCOc1ccccc1	-2	0	-10	-3	-1
COc1cc(CNCCCN2CCOCC2)cc(Br)c1OCc1ccc(Cl)cc1	4	3	-2	2	-6
O=C(O)CN1C(=O)COc2cc(S(=O)(=O)N3CCCC3)ccc21	-1	1	31*	-1	-8
COc1ccc(S(=O)(=O)Nc2c(O)ccc3ccccc23)cc1OC	?	.	.	107*	.
Cc1ccc(C)c(S(=O)(=O)N2CCN(C(C(=O)Nc3ccc(F)cc3)c3ccccc3)CC2)c1 (configuration not stated)	-1	0	-8	-13	-4
O=C1CCCC/C1=C\Nc1ccc(O)cc1	9	-2	5	10	-2
Cc1cccc(N2CCN(C(=O)c3nn(C)c4c3CSc3ccccc3-4)CC2C)c1 (configuration not stated)	.	0	.	.	1
COC(=O)CCC(=O)OC1(C)C(=O)C=C2C=C(C3CC3)N(CC(C)C)C=C2C1=O (configuration not stated)	.	0	32*	.	-2
COc1cc(NC(=O)CCn2c(=O)oc3ccccc32)cc(OC)c1OC	4	1	-22	-4	34*!
COc1ccc(C2C=C(c3ccccc3)Nc3nc(NC(=O)/C=C/c4ccc(F)cc4)nn32)cc1 (configuration not stated)	.	-1	.	.	5
O=C(Cn1cc(C(=O)c2ccccc2)c(=O)c2cc3c(cc21)OCCO3)Nc1ccc(F)c(F)c1	.	0	.	.	0
Cc1ccc(CNS(=O)(=O)c2cc3c(cc2C)NC(=O)CO3)cc1	-6	4	48*	-2	5
COc1ccccc1CNCC(=O)NCc1ccc(C)cc1	-2	0	52*	-27	-26
COc1cc(C(=O)O/N=C2/C=C(C)C(=O)C=C2C)cc(OC)c1OC	?	1	2	2	1
CCOc1ccc(N=C2NC(=O)S/C2=C\c2ccc(Cl)cc2)cc1	-4	0	-5	-34	-11
Cc1ccccc1NC(=O)CSc1ccc(-c2cccs2)nn1	.	0	.	.	6
N/C(=N\OC(=O)c1ccccc1F)c1cccc([N+](=O)[O-])c1	66*	4	6	16	6
Cc1ccc(S(=O)(=O)Cc2nc(-c3ccc(C(=O)NCc4ccccc4F)cc3)oc2C)cc1	.	0	.	.	5
Cc1ccc(-n2ncc(C(=O)NCc3ccccc3)c2C2CCN(C(=O)OC(C)(C)C)CC2)cc1	.	-1	.	.	-10
CCCn1c(N)c(C(=O)CSc2nnc(-c3c[nH]c4ccccc34)n2C2CC2)c(=O)[nH]c1=O	-2	.	.	-7	.
COc1ccc(-c2onc(C)c2C)cc1S(=O)(=O)Nc1ccc(OC(F)(F)F)cc1	.	0	.	.	0
Cc1ccc(CN2CCN(/N=C/c3cccn3C)CC2)c(C)c1	-2	0	51*	-20	-5
CCN(CCCNC(=O)c1cc2c(=O)[nH]c3ccc(C)cc3c2s1)c1ccc(C)cc1	.	1	.	.	0
Cc1ccc(-c2ccc(CCC(=O)O)n2C(C)C)cc1	-2	0	33*	-7	16

High-throughput results (PubChem)
